Bioassay records as filed in PubChem.
Shown is part of a subset that was picked to be rich in hits.
APEX1 inh: APE1 (human) endonuclease inhibition | P27695 | recombinant APE1, TAMRA/BHQ-2 abasic DNA cleavage fluorescence | hit rate 0.35% among 350,000 | Potency, µM (highest dose often 65.8 µM), most hits filed as inhibitors; note: nearly all actives have a fitted effect of over 55% in size
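Measures dequenching upon AP-site incision of a 5'-TAMRA/3'-BHQ-2 THF-containing duplex, 50 nM; human APE1 0.75 nM after 15 min room-temperature exposure to compound; kinetic three-point read at one-minute spacing.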
L3MBTL1 inh: blocks human L3MBTL1; AID 485360; hit rate 0.66% among 230,000; Q9Y468; AlphaScreen L3MBTL1–H3K9me1 peptide binding; Potency, µM (titrated, usually from 57.1 µM), hits mostly inhibitors; note: nearly all actives have a fitted effect of over 60% in size
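Displacement of a biotinylated histone H3(1-15) peptide monomethylated at Lys9 (75 nM) from L3MBTL1 (50 nM) was measured by AlphaScreen after a 30 min room-temperature compound incubation; cefsulodin titration served as intraplate control.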
KDM4E inh: JMJD2E (human) inhibition. B2RXH2. Potency, µM (doses to about 57.1 µM), actives largely listed as inhibitors. JMJD2E catalytic domain, FDH-coupled NADH fluorescence (FDH is formaldehyde dehydrogenase). AID 2147. hit rate 1.6% among 230,000; active = well fitted inhibition curve with a large enough effect, not every such curve was filed as active; inconclusive = small, poorly fitted or top-dose-only effect, or another doubt; inactive = no such curve, though single readings can be large or run the other way; note: nearly all actives have a fitted effect of over 50% in size
RECQ1 helicase: RECQ1 (human) helicase inhibition; P46063; Potency, µM (doses to about 57.3 µM), usual class: inhibitors; RECQ1 DNA unwinding, red fluorescence kinetic read; hit rate 0.54% among 240,000; AID 2549; note: nearly all actives have a fitted effect of over 30% in size
Target sequence (P46063 whole entry, looked up): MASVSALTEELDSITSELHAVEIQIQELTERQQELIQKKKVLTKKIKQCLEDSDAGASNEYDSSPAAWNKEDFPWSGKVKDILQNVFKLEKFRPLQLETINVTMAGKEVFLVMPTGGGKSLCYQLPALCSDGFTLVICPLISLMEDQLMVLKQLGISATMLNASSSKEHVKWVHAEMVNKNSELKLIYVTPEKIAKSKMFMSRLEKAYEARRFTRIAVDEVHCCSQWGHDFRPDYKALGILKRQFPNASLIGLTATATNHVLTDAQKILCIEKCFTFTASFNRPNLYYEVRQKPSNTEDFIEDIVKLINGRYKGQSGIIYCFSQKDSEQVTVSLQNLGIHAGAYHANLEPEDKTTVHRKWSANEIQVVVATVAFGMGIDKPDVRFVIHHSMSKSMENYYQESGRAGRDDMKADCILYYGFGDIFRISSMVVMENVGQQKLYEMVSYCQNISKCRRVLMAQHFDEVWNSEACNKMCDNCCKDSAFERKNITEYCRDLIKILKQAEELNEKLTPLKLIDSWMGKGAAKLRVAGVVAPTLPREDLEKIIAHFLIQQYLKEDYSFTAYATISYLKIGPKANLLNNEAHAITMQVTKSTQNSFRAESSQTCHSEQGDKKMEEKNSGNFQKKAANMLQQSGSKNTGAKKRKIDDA
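50 nM RECQ1T1 preincubated 15 min with compound in Tris pH 8.0 buffer with MgCl2, DTT, Tween-20 and 2.5 ug/ml poly(dI-dC); started with 200 nM TAMRA/BHQ-2 forked duplex and 2 mM ATP. Unwinding read as fluorescence (525/598 nm), two reads 2 h apart.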
BLM helicase inh: blocks DNA unwinding by human BLM helicase | P54132 | recombinant BLM DNA unwinding, fluorescence dequenching | Potency, µM (highest dose often 56.1 µM), usual class: inhibitors | hit rate 0.2% among 350,000 | AID 2528; note: nearly all actives have a fitted effect of over 35% in size
Hits are given with their value; 0 = inactive; ? = inconclusive; - = not tested or not shown; ! = not active in a repeat; [ ] = dose if it differs, or a comment. Unless noted, calls come from the whole dose curve; as a rule, active = well fitted curve in the direction sought with a large enough effect; inconclusive = small, poorly fitted or top-dose-only effect, or another doubt; inactive = no such curve, though single readings can be large; an effect the other way counts as inactive or inconclusive.

SMILES	APEX1 inh	L3MBTL1 inh	KDM4E inh	RECQ1 helicase	BLM helicase inh
O=C1OC2(c3cc(Br)c(O)cc3Oc3c2cc(Br)c(O)[c]3[Hg])c2ccccc21 (stereo not drawn)	12.6µM	-	-	-	-
NC(N)=Nc1ccc2[nH]c3c(c2c1)C[C@@]1(O)[C@H]2Cc4ccc(O)c5c4[C@@]1(CCN2CC1CC1)[C@H]3O5	0	0	10µM	0	-
O=C1CC(=O)N(c2ccc(Cl)cc2Cl)C(=O)N1	0	0	0	0	0
NCC(N)C(=O)c1ccccc1 (stereo not drawn)	0	-	0	0	0
COc1cc(C(=O)N/N=C/c2ccc(OC(=O)N3CCOCC3)cc2)cc(OC)c1OC	0	0	28.2µM	0	0
CCCCCCC(=O)CCCCCC/C=C/C[C@@H](O)[C@H](O)[C@@](N)(CO)C(=O)O	0	-	-	0	0
O=C(O)Cc1cccnc1C(=O)O	0	-	1.58µM	0	0
COC(=O)C1=C(c2ccc3ccccc3c2)C[C@@H]2CC[C@H]1N2C(=O)NC1Cc2ccccc2C1	0	0	-	-	-
COC(=O)c1nc(-c2ccc3c(n2)C(=O)C(N)=C(OC)C3=O)c(N)c(-c2ccc(OC)c(OC)c2O)c1C	?	-	20µM	0	0
C=CCN1C(=O)NC(=O)/C(=C/c2cnc(SC)nc2)C1=O	0	0	?	0	0
CCCNS(=O)(=O)c1ccc(OCC(=O)N2CCN(Cc3ccc4c(c3)OCO4)CC2)cc1	0	0	0	0	0
C[C@H](CCC(=O)O)[C@H]1CC[C@@H]2[C@H]3CC[C@H]4C[C@H](O)CC[C@]4(C)[C@@H]3CC[C@@]21C	?	-	0	0	?
Cc1ccc(N2C(=O)NC(=O)/C(=C/c3cnc(-c4ccccc4)nc3)C2=O)cc1C	0	0	12.6µM	0	0
O=C(O)c1ccccc1O	0	0	?	0	0
C=CCN1C(=O)NC(=O)/C(=C/c2cc3c4c(c2)CCCN4CCC3)C1=O	?	28.2µM	20µM	31.6µM	?
Oc1ccc2c3c1O[C@H]1c4[nH]c5c(c4C[C@@]4(O)[C@@H](C2)N(CC2CC2)CC[C@]314)C[C@]1(O)[C@H]2Cc3ccc(O)c4c3[C@@]1(CCN2CC1CC1)[C@@H]5O4	0	-	?	0	0
Oc1ccc(/C=N/NP(=S)(c2ccccc2)c2ccccc2)c(O)c1O	?	-	14.1µM	0	0
O=C(O)c1cccc2c1NC(C(=O)O)C1CC(Sc3ccccc3[N+](=O)[O-])C(Cl)C21 (stereo not drawn)	0	2.24µM	0	0	?
O=C1NC(=O)C(=Cc2ccc(N3CCOCC3)o2)C(=O)N1	0	0	17.8µM	0	0
Oc1ccccc1/C=N/NP(=S)(c1ccccc1)c1ccccc1	0	0	0	0	0
CCOC(=O)C(C)Oc1cc(C)cc2oc(=O)c3c(c12)CCCC3 (stereo not drawn)	0	0	12.6µM	0	0
COc1ccc(CN2CCCC(C(=O)c3ccc(Cl)cc3)C2)c(O)c1 (stereo not drawn)	0	0	-	-	0
Cc1ccsc1C(=O)C1CCCN(Cc2cccc(OCCO)c2)C1 (stereo not drawn)	0	0	0	0	0
Brc1ccc2[nH]cc(/C=N/N3CCCCC3)c2c1	0	0	0	0	0
Cc1cc(NC(=O)c2cccn(Cc3cccc([N+](=O)[O-])c3)c2=O)no1	-	-	-	-	0
SMILES	APEX1 inh	L3MBTL1 inh	KDM4E inh	RECQ1 helicase	BLM helicase inh
COC(=O)c1c(C)oc2ccc(OC(=O)N3CCOCC3)cc12	0	0	0	0	0
CC(=O)c1ccc2c(c1)C1C(Cl)C(Sc3ccccc3[N+](=O)[O-])CC1C(C(=O)O)N2 (stereo not drawn)	?	3.98µM	?	?	?
O=C(O)c1cc(O)c(O)c(O)c1	?	-	0.355µM	0	0
C[N+](C)(C)CC#CCOC(=O)Nc1cccc(Cl)c1	0	-	0	0	0
CC[n+]1c(-c2ccccc2)c2cc(N)ccc2c2ccc(N)cc21	31.6µM!	-	?	31.6µM!	?
Nc1c(C(=O)Nc2ccc(Cl)cc2)sc2nc3c(cc12)N1CCC3CC1	-	-	-	-	0
CN(C)CC1CSCCC1(O)c1ccc(Cl)cc1 (stereo not drawn)	?	0[11.4 µM]	0	0	0
CC(C)(C)NCC(O)c1ccccc1Cl (stereo not drawn)	0	-	0	0	0
COc1ccc(NC(=O)N2CCC3(CC2)CCN(C(=O)Oc2ccccc2)CC3)cc1	0	-	-	0	0
